# In PubChem BioAssay AID1159580 (chemical genetic matrix, 2015):
# Several values for one entry are separate records, joined by “and”; a condition that tells them apart may be missing. Equal entries are not always repeated. Hit rate of the full screen: of about 5,500 compounds, about 2,000 (36%) were called active. Inconclusive results (about 18%) are left out. This is one part of the list. A number with no mark means an inactive call. No stated cut-off is given here; in the data, active means normalized growth mostly below about 0.91 (no sharp cut-off); inconclusive means no clear call, values can overlap the other calls; inactive means mostly above about 0.92.
# Assay: chemical genetic growth profiling, strain panel (AID 1159580);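 further: tested at 20 µM; growth read once vehicle control cultures reached saturation at 30 °C; 1 = growth at the plate median or of vehicle wells; lower values mean less growth of the strain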
# Conditions: S. cerevisiae deletion strains, growth OD
structure (smiles),measurement,setting,value
CC(C)(Sc1cc(C(C)(C)C)c(O)c(C(C)(C)C)c1)Sc1cc(C(C)(C)C)c(O)c(C(C)(C)C)c1,normalized growth,"locus YAL013W, strain DEP1, active compounds read low",1.02
same,normalized growth,"locus YAL021C, strain ccr4, active compounds read low",1.03
same,normalized growth,"locus YAL026C, strain drs2, active compounds read low",1.01
same,normalized growth,"locus YAL030W, strain snc1, active compounds read low",1
same,normalized growth,"locus YBL061C, strain skt5, active compounds read low",0.993
same,normalized growth,"locus YBR009C, strain hhf1, active compounds read low",1.02
same,normalized growth,"locus YBR021W, strain FUR4, active compounds read low",1.01
same,normalized growth,"locus YBR023C, strain chs3, active compounds read low",0.998
same,normalized growth,"locus YBR171W, strain sec66, active compounds read low",1
same,normalized growth,"locus YBR229C, strain ROT2, active compounds read low",1.01
same,normalized growth,"locus YBR231C, strain swc5, active compounds read low",0.998
same,normalized growth,"locus YBR279W, strain paf1, active compounds read low",0.993
same,normalized growth,"locus YCL011C, strain gbp2, active compounds read low",1.02
same,normalized growth,"locus YCL016C, strain dcc1, active compounds read low",1
same,normalized growth,"locus YCL029C, strain bik1, active compounds read low",1.04
same,normalized growth,"locus YCL069W, strain vba3, active compounds read low",1.01
same,normalized growth,"locus YCR088W, strain abp1, active compounds read low",1
same,normalized growth,"locus YDL005C, strain med2, active compounds read low",1.02
same,normalized growth,"locus YDL035C, strain GPR1, active compounds read low",1.02
same,normalized growth,"locus YDL040C, strain nat1, active compounds read low",0.991
same,normalized growth,"locus YDL074C, strain BRE1, active compounds read low",1.03
same,normalized growth,"locus YDL101C, strain DUN1, active compounds read low",1.02
same,normalized growth,"locus YDL134C, strain PPH21, active compounds read low",1
same,normalized growth,"locus YDL185W, strain tfp1, active compounds read low",1.02
same,normalized growth,"locus YDL192W, strain arf1, active compounds read low",1.03
same,normalized growth,"locus YDR001C, strain nth1, active compounds read low",1.02
same,normalized growth,"locus YDR069C, strain doa4, active compounds read low",0.999
same,normalized growth,"locus YDR101C, strain arx1, active compounds read low",1.02
same,normalized growth,"locus YDR137W, strain rgp1, active compounds read low",0.99
same,normalized growth,"locus YDR150W, strain NUM1, active compounds read low",1.01
same,normalized growth,"locus YDR159W, strain sac3, active compounds read low",0.989
same,normalized growth,"locus YDR162C, strain NBP2, active compounds read low",1.01
same,normalized growth,"locus YDR195W, strain ref2",1.06
same,normalized growth,"locus YDR297W, strain sur2, active compounds read low",0.99
same,normalized growth,"locus YDR318W, strain mcm21, active compounds read low",1.04
same,normalized growth,"locus YDR334W, strain swr1, active compounds read low",1.02
same,normalized growth,"locus YDR335W, strain msn5, active compounds read low",1.01
same,normalized growth,"locus YDR388W, active compounds read low",1.02
same,normalized growth,"locus YDR392W, strain spt3, active compounds read low",1.03
same,normalized growth,"locus YDR502C, strain sam2, active compounds read low",1.02
same,normalized growth,"locus YEL003W, strain gim4, active compounds read low",1.02
same,normalized growth,"locus YEL037C, strain rad23, active compounds read low",1.01
same,normalized growth,"locus YEL061C, strain CIN8 (second series), active compounds read low",1.01
same,normalized growth,"locus YEL061C, strain CIN8, active compounds read low",1.01
same,normalized growth,"locus YER015W, strain faa2, active compounds read low",1.01
same,normalized growth,"locus YER016W, strain bim1, active compounds read low",1.01
same,normalized growth,"locus YER110C, active compounds read low",1.02
same,normalized growth,"locus YER111C, strain swi4, active compounds read low",1.01
same,normalized growth,"locus YER155C, strain BEM2 (second series), active compounds read low",0.985
same,normalized growth,"locus YER155C, strain BEM2, active compounds read low",1.01
same,normalized growth,"locus YER167W, strain BCK2, active compounds read low",1.03
same,normalized growth,"locus YFR010W, strain ubp6, active compounds read low",1.04
same,normalized growth,"locus YGL078C, strain dbp3, active compounds read low",1.03
same,normalized growth,"locus YGL086W, strain mad1, active compounds read low",1.35 [resistant] (active)
same,normalized growth,"locus YGL167C, strain pmr1, active compounds read low",0.998
same,normalized growth,"locus YGL173C, strain kem1, active compounds read low",0.986
same,normalized growth,"locus YGL227W, strain vid30, active compounds read low",1.02
same,normalized growth,"locus YGL240W, strain doc1, active compounds read low",0.958
same,normalized growth,"locus YGL248W, strain PDE1, active compounds read low",1.01
same,normalized growth,"locus YGL253W, strain hxk2, active compounds read low",1.02
same,normalized growth,"locus YGR078C, strain PAC10, active compounds read low",1.02
same,normalized growth,"locus YGR135W, strain pre9, active compounds read low",1.04
same,normalized growth,"locus YGR229C, strain SMI1, active compounds read low",1.02
same,normalized growth,"locus YGR252W, strain gcn5, active compounds read low",1.06
same,normalized growth,"locus YHR013C, strain ard1, active compounds read low",1
same,normalized growth,"locus YHR027C, strain rpn1, active compounds read low",1
same,normalized growth,"locus YHR030C, strain SLT2, active compounds read low",1.02 and 0.989
same,normalized growth,"locus YHR079C, strain IRE1 (second series), active compounds read low",1.02
same,normalized growth,"locus YHR079C, strain IRE1, active compounds read low",1
same,normalized growth,"locus YHR094C, strain hxt1, active compounds read low",1.02
same,normalized growth,"locus YHR129C, strain ARP1, active compounds read low",1.01
same,normalized growth,"locus YHR142W, strain chs7, active compounds read low",1.04
same,normalized growth,"locus YHR200W, strain rpn10, active compounds read low",1.01
same,normalized growth,"locus YIL066C, strain RNR3, active compounds read low",1.01
same,normalized growth,"locus YIL073C, strain SPO22, active compounds read low",1.05
same,normalized growth,"locus YIL125W, strain kgd1, active compounds read low",1.02
same,normalized growth,"locus YIR030C, strain dcg1, active compounds read low",1.02
same,normalized growth,"locus YJL092W, strain hpr5, active compounds read low",1.01
same,normalized growth,"locus YJL095W, strain BCK1 (second series), active compounds read low",1
same,normalized growth,"locus YJL095W, strain BCK1, active compounds read low",1.05 and 0.992
same,normalized growth,"locus YJL115W, strain asf1, active compounds read low",0.993
same,normalized growth,"locus YJL129C, strain trk1, active compounds read low",1.02
same,normalized growth,"locus YJL134W, strain LCB3, active compounds read low",1.01
same,normalized growth,"locus YJL154C, strain vps35, active compounds read low",1.01
same,normalized growth,"locus YJL164C, strain tpk1, active compounds read low",1.01
same,normalized growth,"locus YJL166W, strain qcr8, active compounds read low",1.01
same,normalized growth,"locus YJL168C, strain set2, active compounds read low",1.02
same,normalized growth,"locus YJL187C, strain SWE1 (second series), active compounds read low",1.02
same,normalized growth,"locus YJL187C, strain SWE1, active compounds read low",1
same,normalized growth,"locus YJR043C, strain POL32, active compounds read low",1.03
same,normalized growth,"locus YJR066W, strain TOR1, active compounds read low",0.9
